Bioassay records deposited in PubChem by The Scripps Research Institute Molecular Screening Center.
SRC2 inh: inhibition of GAL4-SRC2 driven luciferase reporter, primary screen, SRC2 inhibitor project, cell-based, luminescence; HEK293 GAL4-SRC2 luciferase reporter; inhibition, % at 9 µM; AID 651957, 2012; 0.17% of 370,000 active; Nuclear receptor coactivator 2 (Homo sapiens), Q15596;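 active = inhibition above the mean inhibition of all tested compounds plus 3 SD, set per campaign, cut at about 52% in these data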
Target sequence (Q15596 whole entry, looked up, the tested form may be a part): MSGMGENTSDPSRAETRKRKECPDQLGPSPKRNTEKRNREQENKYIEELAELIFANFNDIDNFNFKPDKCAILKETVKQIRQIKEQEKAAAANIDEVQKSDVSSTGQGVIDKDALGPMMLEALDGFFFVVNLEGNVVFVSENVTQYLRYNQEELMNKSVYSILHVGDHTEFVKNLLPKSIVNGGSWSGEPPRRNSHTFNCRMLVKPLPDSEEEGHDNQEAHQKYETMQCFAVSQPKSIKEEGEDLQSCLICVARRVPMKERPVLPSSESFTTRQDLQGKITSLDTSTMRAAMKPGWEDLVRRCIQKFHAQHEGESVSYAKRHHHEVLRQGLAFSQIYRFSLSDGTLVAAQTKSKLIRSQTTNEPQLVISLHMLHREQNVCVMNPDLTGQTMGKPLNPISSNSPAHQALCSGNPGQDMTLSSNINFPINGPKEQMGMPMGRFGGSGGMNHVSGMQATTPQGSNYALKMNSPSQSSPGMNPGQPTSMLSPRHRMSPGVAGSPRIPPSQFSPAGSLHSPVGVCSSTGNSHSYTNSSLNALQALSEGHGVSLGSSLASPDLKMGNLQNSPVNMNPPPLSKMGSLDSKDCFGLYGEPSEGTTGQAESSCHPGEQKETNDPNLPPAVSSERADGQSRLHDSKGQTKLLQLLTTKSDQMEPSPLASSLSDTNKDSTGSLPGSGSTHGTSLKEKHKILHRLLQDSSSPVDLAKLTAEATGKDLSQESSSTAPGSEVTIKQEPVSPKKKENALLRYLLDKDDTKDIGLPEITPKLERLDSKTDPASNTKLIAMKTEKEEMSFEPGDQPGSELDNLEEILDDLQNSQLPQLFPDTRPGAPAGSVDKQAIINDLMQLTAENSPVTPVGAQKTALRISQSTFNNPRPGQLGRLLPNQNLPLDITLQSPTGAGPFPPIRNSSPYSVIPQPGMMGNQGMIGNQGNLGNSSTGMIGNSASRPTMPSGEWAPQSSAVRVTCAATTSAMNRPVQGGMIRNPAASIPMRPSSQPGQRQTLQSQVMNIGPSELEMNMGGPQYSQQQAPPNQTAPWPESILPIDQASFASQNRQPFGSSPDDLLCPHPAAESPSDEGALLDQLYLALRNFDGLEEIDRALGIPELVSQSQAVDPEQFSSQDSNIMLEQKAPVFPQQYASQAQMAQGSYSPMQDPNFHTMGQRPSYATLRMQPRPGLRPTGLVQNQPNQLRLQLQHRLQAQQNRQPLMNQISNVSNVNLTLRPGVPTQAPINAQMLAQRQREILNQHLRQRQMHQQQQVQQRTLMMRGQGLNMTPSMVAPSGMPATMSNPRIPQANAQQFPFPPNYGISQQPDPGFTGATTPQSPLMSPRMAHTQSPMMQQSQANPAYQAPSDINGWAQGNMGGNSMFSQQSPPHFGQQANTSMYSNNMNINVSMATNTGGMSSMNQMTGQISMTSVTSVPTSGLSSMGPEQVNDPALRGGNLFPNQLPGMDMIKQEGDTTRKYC
COUP-TFII inh: NR2F2 transcriptional activity inhibitors, primary screen, cell-based, luciferase reporter, HEK293T, luminescence. COUP transcription factor 2 (Homo sapiens), P24468. HEK293T NGFI-A luciferase reporter. inhibition, % at 8.6 µM. 0.7% of 370,000 active;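 active = inhibition above a per-plate cutoff, mean inhibition of test wells between control levels plus 3 SD, cut at about 38% in these data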;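 also: cells cotransfected with COUP-TFII expression vector driving the NGFI-A reporter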
SRC3 inh: SRC3 coactivator transcriptional activity inhibitors, primary screen, cell-based, luminescence | Nuclear receptor coactivator 3 (Homo sapiens), Q9Y6Q9 | HEK293 GAL4-SRC3 luciferase reporter | inhibition, % at 3.6 µM | 0.17% of 360,000 active;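 active = inhibition above a per-campaign cutoff, the mean of all compounds plus 3 SD, cut at about 60% in these data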;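 also: higher means less SRC3-driven luciferase light from the GAL4 reporter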
LRH-1 inv ag: LRH-1 (NR5A2) inverse agonists, primary screen, cell-based, luminescence, HEK293T, StAR-luciferase reporter; inhibition, % at 3.6 µM; LRH-1 transfected, 24 h; 0.13% of 360,000 active;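 active = inhibition above the mean inhibition of all tested compounds plus 3 SD, cut at about 73% in these data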
NCOA1 inh: SRC1 coactivator transcriptional activity inhibitors, primary screen, cell-based, luminescence; Nuclear receptor coactivator 1 (Homo sapiens), Q15788; HEK293 GAL4-SRC1 luciferase reporter; inhibition, % at 3.6 µM; 0.12% of 360,000 active;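 active = inhibition above the campaign mean plus 3 SD, with each screening campaign given its own cutoff, cut at about 60% in these data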
GalR3 antag: GalR3 antagonists in HEK293 cells, primary screen, cell-based, fluorescence readout; inhibition, % at 3 µM; 0.44% of 360,000 active; HEK293 GalR3-CNG cAMP membrane potential fluorescence; galR3 body fused to GalR1 C-terminus; AID 651719, 2012; Galanin receptor type 3 (Homo sapiens), O60755;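 active = inhibition above the screen-wide average plus 3 SD, cut at about 13% in these data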;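 also: forskolin and galanin both at EC90 stimulate the cells; cAMP rise reported by CNG channel membrane potential dye signal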
VP16 Luc counter: Gal4-VP16 luciferase reporter inhibitors, counter-screen for COUP-TFII antagonist project, cell-based, luminescence, HEK293 | shares compounds with COUP-TFII inh | inhibition, % at 8.5 µM | 25% of 2,500 active | AID 687007, 2013; in the data active = inhibition above about 13%
NR2F2 inh conf: NR2F2 transcriptional activity inhibitors, confirmation, cell-based, luciferase reporter, HEK293, triplicate; shares compounds with COUP-TFII inh; AID 687008, 2013; inhibition, % at 8.5 µM; HEK293 NGFI-A luciferase reporter, luminescence; 45% of 2,500 active;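 active = mean inhibition over three repeats above a set limit taken from the earlier primary screen, cut at about 38% in these data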
Of the large screens only hits and unclear results are named; the others gave an inactive call (follow-up assays come after a bar, where shown). In the library only some 1.1% were active in any assay of this set; here they are far more common.

C=CCN1C(C(=O)OC)CN(Cc2cn(Cc3ccc(C)cc3)nn2)CCS1(=O)=O (stereo not drawn)	none (no result: SRC3 inh, LRH-1 inv ag, NCOA1 inh, GalR3 antag)
CC1(Oc2cccnc2Cl)CCN(Cc2ccc(OC(F)(F)F)cc2)C1 (stereo not drawn)	none
C[C@H]1[C@@H](OC(=O)Nc2ccccc2F)CC[C@@]23CCCN2C(=O)CCC[C@@H]13	none (no result: SRC2 inh, SRC3 inh, LRH-1 inv ag, NCOA1 inh, GalR3 antag)
Cc1cccc(-c2cc(NC=O)c3ncc(-c4cccc(C(=O)N(C)C)c4)n3c2)c1	none
CCOC(=O)[C@]12CCC=C1N(Cc1cccc3ccccc13)C(=O)[C@H](CC(=O)NCc1ccc(OC)c(OC)c1)C2	COUP-TFII inh 37 (no result: SRC3 inh, NCOA1 inh) | VP16 Luc counter inactive | NR2F2 inh conf inactive
Cc1cccc(-c2cccc3c4c([nH]c23)[C@@H]2C[C@H](N(C)C(=O)C3CCCCC3)[C@H]([C@H](C)O)CN2CC4)c1	none (no result: SRC3 inh, LRH-1 inv ag, NCOA1 inh, GalR3 antag)
O=C(O)c1ccccc1C(=O)Nc1ccc(Oc2cccc3ccccc23)cc1	SRC2 inh 89.2, COUP-TFII inh 100.0, SRC3 inh 70.6 | VP16 Luc counter 45.7 | NR2F2 inh conf inactive
Clc1ccc(-c2noc(CSc3nnc(-c4ccncc4)n3-c3ccccc3)n2)cc1	COUP-TFII inh 64.8 | VP16 Luc counter inactive | NR2F2 inh conf inactive
O=Cc1coc([B-](F)(F)F)c1	none (no result: SRC3 inh, LRH-1 inv ag, NCOA1 inh)
COc1ccc(-c2noc(CCCC(=O)O)n2)cc1	SRC2 inh 76.5, COUP-TFII inh 82.8 | VP16 Luc counter 81.3 | NR2F2 inh conf 80.0
O=C1CCC[C@H]2C[C@H](NCc3cccs3)CC[C@]23CCCN13	none (no result: SRC2 inh, SRC3 inh, LRH-1 inv ag, NCOA1 inh, GalR3 antag)
O=C(Cn1cnc2ccccc2c1=O)N1CCN(Cc2ccc(F)cc2)CC1	none (no result: SRC3 inh, LRH-1 inv ag, NCOA1 inh, GalR3 antag)
CC1(C)CC(N2CCN(Cc3ccccc3)CC2)=CC(=[N+]2CCCCC2)C1	COUP-TFII inh 53 | VP16 Luc counter inactive | NR2F2 inh conf inactive
COc1cc(NC(=O)COC(=O)CCc2cc(OC)c(OC)c(OC)c2)cc(OC)c1	none
Cc1ccc(NC2=C(Cl)C(=O)OC2OC(C)C)cc1 (stereo not drawn)	none
Cc1ccc(NC(=O)c2cc(C)n(-c3ccccc3)c2C)cc1	SRC2 inh 56, COUP-TFII inh 70, SRC3 inh 66, NCOA1 inh 65 | VP16 Luc counter 60 | NR2F2 inh conf 84
Cc1cccc(Nc2nc(-c3c(C)nc4ccccn34)cs2)c1	COUP-TFII inh 53 | VP16 Luc counter inactive | NR2F2 inh conf 44
CC(=O)[C@@]1(O)Cc2c(O)c3c(c(O)c2[C@H](O[C@H]2C[C@H](N)[C@H](O)[C@H](C)O2)C1)C(=O)c1ccccc1C3=O	COUP-TFII inh 58.3 | VP16 Luc counter inactive | NR2F2 inh conf 37.9
CCOCc1nc(N)nc(N)c1-c1cccc(Cl)c1	COUP-TFII inh 57 | VP16 Luc counter inactive | NR2F2 inh conf inactive
Cc1cc(N2CCNC[C@@H]2C)ccc1N1CCS(=O)(=O)CC1	none (no result: SRC3 inh, LRH-1 inv ag, NCOA1 inh)
COCc1[nH]nc2c1C(c1ccc(OC)c(OC)c1)C(C#N)=C(N)O2 (stereo not drawn)	none
O=C1CC(c2ccc3c(c2)OCCO3)Oc2ccc([N+](=O)[O-])cc21 (stereo not drawn)	COUP-TFII inh 42 | VP16 Luc counter 20 | NR2F2 inh conf 67
O=C(C1CCN(c2ncnc3c2nc2n3CCCCC2)CC1)N1CCN(c2cccc(Cl)c2)CC1	COUP-TFII inh 50 | VP16 Luc counter inactive | NR2F2 inh conf inactive
CC(O)CNC12CC3CC(CC(C3)C1)C2 (stereo not drawn)	none
COc1ccccc1-c1nnc2n1N=C(c1ccc3c(c1)OCO3)CS2	none (no result: SRC3 inh, LRH-1 inv ag, NCOA1 inh, GalR3 antag)
COc1ccc(-c2c3c(=O)n(C)c(=O)n(C)c3cn2-c2ccccc2O)cc1	none
CCOC(=O)N1CCC(NC(=O)c2ccc3c(c2)N(C)C(=O)/C(=C/c2cccc(OC)c2)S3)CC1	COUP-TFII inh 40 | VP16 Luc counter inactive | NR2F2 inh conf 53
Cc1nc(-c2ccc(NC(=O)c3ccco3)cc2)cs1	COUP-TFII inh 41 | VP16 Luc counter inactive | NR2F2 inh conf inactive
Cc1cc(C)nc(NC(N)=NCCc2c[nH]c3ccccc23)n1	COUP-TFII inh 40 | VP16 Luc counter inactive | NR2F2 inh conf inactive
Cc1nn(C)c(C)c1CNC(=O)c1nn2c(c1Cl)NC(c1cccs1)CC2C(F)(F)F (stereo not drawn)	COUP-TFII inh 40 | VP16 Luc counter inactive | NR2F2 inh conf inactive
O=C(Nc1cccc(S(=O)(=O)N2CCOCC2)c1)c1ccc2c(=O)n3c(nc2c1)CCCCC3	COUP-TFII inh 38.7 | VP16 Luc counter inactive | NR2F2 inh conf inactive
Cc1ccc(C(=O)Nc2ccncc2)cc1S(=O)(=O)N1CCOCC1	none
O=S(=O)(c1ccc(Cl)cc1)N1CCN(c2ncnc3sccc23)CC1	COUP-TFII inh 47 | VP16 Luc counter inactive | NR2F2 inh conf inactive
c1ccc(-c2nnc(-c3ccccn3)nn2)nc1	none
CCC(=O)N1CCc2cc(Br)cc(S(=O)(=O)N(C)c3ccc(OC)cc3)c21	none
COc1cc(F)ccc1-c1cc(C(=O)NCc2cccs2)[nH]n1	none
C[C@H]1COc2cc(Br)ccc2S(=O)(=O)N1Cc1cn(Cc2ccco2)nn1	none (no result: SRC3 inh, LRH-1 inv ag, NCOA1 inh, GalR3 antag)
Cc1nc(-c2cccc(NC(=O)c3ccco3)c2)cs1	none
c1cc2c(cc1C1=NNC(=NC3CC3)SC1)OCCO2	SRC2 inh 60.7, COUP-TFII inh 46.5, SRC3 inh 65.8 | VP16 Luc counter 52.4 | NR2F2 inh conf 75.8
CN(c1ccccc1)S(=O)(=O)c1cccc(NC(=O)CN2CCCc3ccccc32)c1	COUP-TFII inh 39 | VP16 Luc counter inactive | NR2F2 inh conf inactive
COC(=O)C1CCN(C(=O)c2cc(-c3ccc(Cl)s3)nc3ccccc23)CC1	COUP-TFII inh 38 | VP16 Luc counter inactive | NR2F2 inh conf inactive
Cc1cc(Br)cn2c(Cc3cccc(F)c3)c(-c3ccco3)nc12	none (no result: SRC3 inh, LRH-1 inv ag, NCOA1 inh)
Cc1nn(Cc2ccc(Cl)cc2)c(C)c1NC(=O)c1cc(C(C)C)on1	COUP-TFII inh 44 | VP16 Luc counter inactive | NR2F2 inh conf inactive
O=C(Nc1ccc2c(c1)OCCO2)C(c1cc2ccccc2o1)N1CCN(c2ccc(F)cc2)CC1 (stereo not drawn)	COUP-TFII inh 39.2 | VP16 Luc counter inactive | NR2F2 inh conf inactive
